In PubChem BioAssay (Tox21):
Results filed as inconclusive are left out. The source made the active and inactive calls. The call rests on the fitted dose curve.

Assay: G protein-coupled receptor (GPCR) small molecule agonists, calcium flux assay: HEK293 wild type cell line counter screen (AID 1920065)
Settings: HEK293 WT calcium flux, fluorescence, agonist mode; series mostly up to 57.6 µM; activation: at the top concentration
How it was run: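 Kinetic fluorescence at Ex/Em 480/540, recorded every second over 3 min, served as the read-out after compound addition. Each compound was tested at 15 concentrations in triplicate on cells pre-loaded with calcium dye for 1 h.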
On the % scale 0 is the no-effect control and ±100 the full control effect.

Row | Structure (SMILES) | activation
1 | CCCOc1ccc(S(=O)(=O)N2CCN(CC)CC2)cc1-c1nc2c(CC)n(Cc3ccccn3)nc2c(=O)[nH]1 | -1.19% (inactive)
2 | COc1cc(Cl)c(OC)cc1N | -1.05% (inactive)
3 | Oc1ccccc1F | 0.0342% (inactive)
4 | NCCCN1CCOCC1 | -0.79% (inactive)
5 | CC(C)OC(=O)c1ccccc1C(=O)OC(C)C | -1.9% (inactive)
6 | CC1CC(OC(=O)C(O)c2ccccc2)CC(C)(C)N1C (stereo not given) | 0.896% [at 26.5 µM] (inactive)
7 | C=CC(=C)CCCC(C)(C)OC(C)=O | 0.943% (inactive)
8 | CC(=O)N[C@@H](CCC(=O)O)C(=O)O | -0.167% [at 26.5 µM] (inactive)
9 | CC(=O)OCC(=O)[C@H]1CC[C@H]2[C@@H]3CCC4=CC(=O)CC[C@]4(C)[C@H]3CC[C@]12C | 0.0713% [at 26.5 µM] (inactive)
10 | CCOc1ccc2nc(S(N)(=O)=O)sc2c1 | 0.456% [at 26.5 µM] (inactive)
11 | O=C(O)c1ccc2cc(C(=O)O)ccc2c1 | -0.282% (inactive)
12 | OCCc1ccncc1 | -0.0318% (inactive)
13 | CN1C(CSCC(F)(F)F)Nc2cc(Cl)c(S(N)(=O)=O)cc2S1(=O)=O (stereo not given) | 0.508% [at 26.5 µM] (inactive)
14 | O=c1cc(O)c(Cl)c[nH]1 | -0.156% [at 26.5 µM] (inactive)
15 | N#CCCNCCC#N | -0.0816% (inactive)
16 | CN1CCC(=C2c3ccccc3CCc3cccnc32)CC1 | -0.0686% [at 26.5 µM] (inactive)
17 | CCO[C@H](Cc1ccc(OCCc2ccc(OS(C)(=O)=O)cc2)cc1)C(=O)O | -0.0204% [at 26.5 µM] (inactive)
18 | CC(CC=O)CCCC(C)(C)O (stereo not given) | 2.49% (inactive)
19 | COc1ccc(/C=N/NC(=O)c2ccncc2)cc1OC | 0.0713% [at 26.5 µM] (inactive)
20 | C=CCOC(=O)COCCC(C)C | 0.584% (inactive)

Row | Structure (SMILES) | activation
21 | CCOC(=O)CC(=O)c1ccccc1 | 0.458% (inactive)
22 | CCOc1ccccc1OCCN[C@H](C)Cc1ccc(OC)c(S(N)(=O)=O)c1 | -0.124% [at 26.5 µM] (inactive)
23 | CCCCCCC(C)Nc1ccc(Nc2ccccc2)cc1 (stereo not given) | -1.06% (inactive)
24 | O=C(NS(=O)(=O)/C=C/c1cccs1)c1ccc(F)cc1Br | -1.06% (inactive)
25 | CCCc1ccc(OC)cc1 | 0.365% (inactive)
26 | CCCCCCC#CC(=O)OC | 0.149% (inactive)
27 | Cc1ccc(-c2ncc(Cl)cc2-c2ccc(S(C)(=O)=O)cc2)cn1 | -0.967% [at 26.5 µM] (inactive)
28 | COC=O | 2.54% [at 5.23 µM] (inactive)
29 | CCCCCCCCCCO[C@@H]1O[C@H](CO)[C@@H](O)[C@H](O)[C@H]1O | -0.169% (inactive)
30 | CCN1C=CN(C)C1C (stereo not given) | -1.4% (inactive)
31 | CN(C)CCOCCO | -0.145% (inactive)
32 | CCC1Nc2cc(Cl)c(S(N)(=O)=O)cc2S(=O)(=O)N1 (stereo not given) | -0.327% [at 26.5 µM] (inactive)
33 | CCCCOC(=O)CCCCC(=O)OCCCC | -1.98% (inactive)
34 | O=C1[C@@H]2[C@H]3CC[C@H](C3)[C@@H]2C(=O)N1CCCCN1CCN(c2ncccn2)CC1 | -0.382% [at 26.5 µM] (inactive)
35 | O=C(O)CNC(=O)c1ccccc1 | 0.905% [at 26.5 µM] (inactive)
36 | COC1CCC=CO1 (stereo not given) | -0.083% (inactive)
37 | CCOCCn1c(N2CCCN(C)CC2)nc2ccccc21 | -0.237% [at 26.5 µM] (inactive)
38 | COCc1nnc(-c2ccc[n+]([O-])c2)n1-c1c(Cl)c(Cl)cc2[nH]c(=O)c(=O)[nH]c12 | -0.0059% (inactive)
39 | CN(C(=O)CN(CCO)CC(=O)N(C)C(C)(C)Cc1ccccc1)C(C)(C)Cc1ccccc1 | -0.797% [at 26.5 µM] (inactive)
40 | CN(C)c1ccc(C2(c3ccc(N(C)C)cc3)OC(=O)c3cc(N(C)C)ccc32)cc1 | -0.397% (inactive)

Assay: p53 small molecule agonists, cell-based qHTS assay with human liver microsomes: qHTS cell viability counter screen (AID 1963579); further: nearly all actives have a fitted effect of over 45% in size; further: potency means the concentration at half of the fitted maximal effect
Settings: p53RE-bla HCT-116 viability, ATP luminescence, 16 h, HLM; series mostly up to 66 µM; activity change, negative = cytotoxicity: at the top concentration
How it was run: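 Luminescent CellTiter-Glo read-out, 30 min at room temperature, gauged cytotoxicity in p53RE-bla cells exposed 16 h at 37 C to DMSO-dissolved compounds with metabolic activation by human liver microsomes and NADPH, each 0.5 mg/mL final.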

Row | Structure (SMILES) | activity change, negative = cytotoxicity | Potency
41 | CCCOc1ccc(S(=O)(=O)N2CCN(CC)CC2)cc1-c1nc2c(CC)n(Cc3ccccn3)nc2c(=O)[nH]1 | -11.1% (inactive) | 
42 | COc1cc(Cl)c(OC)cc1N | 11% (inactive) | 
43 | Oc1ccccc1F | 2.43% (inactive) | 
44 | NCCCN1CCOCC1 | -0.949% (inactive) | 
45 | CC(C)OC(=O)c1ccccc1C(=O)OC(C)C | 7.81% (inactive) | 
46 | CC1CC(OC(=O)C(O)c2ccccc2)CC(C)(C)N1C (stereo not given) | 19.2% [at 30.3 µM] (inactive) | 
47 | C=CC(=C)CCCC(C)(C)OC(C)=O | 3.22% (inactive) | 
48 | CC(=O)N[C@@H](CCC(=O)O)C(=O)O | -0.755% [at 30.3 µM] (inactive) | 
49 | CC(=O)OCC(=O)[C@H]1CC[C@H]2[C@@H]3CCC4=CC(=O)CC[C@]4(C)[C@H]3CC[C@]12C | -15.8% [at 30.3 µM] (inactive) | 
50 | CCOc1ccc2nc(S(N)(=O)=O)sc2c1 | 0.972% [at 30.3 µM] (inactive) | 
51 | O=C(O)c1ccc2cc(C(=O)O)ccc2c1 | 0.218% (inactive) | 
52 | OCCc1ccncc1 | 0.284% (inactive) | 
53 | CN1C(CSCC(F)(F)F)Nc2cc(Cl)c(S(N)(=O)=O)cc2S1(=O)=O (stereo not given) | -2.9% [at 30.3 µM] (inactive) | 
54 | O=c1cc(O)c(Cl)c[nH]1 | 18.4% [at 30.3 µM] (inactive) | 
55 | N#CCCNCCC#N | 8.26% (inactive) | 
56 | CN1CCC(=C2c3ccccc3CCc3cccnc32)CC1 | 14.5% [at 30.3 µM] (inactive) | 
57 | CCO[C@H](Cc1ccc(OCCc2ccc(OS(C)(=O)=O)cc2)cc1)C(=O)O | -6.06% [at 30.3 µM] (inactive) | 
58 | CC(CC=O)CCCC(C)(C)O (stereo not given) | 7.66% (inactive) | 
59 | COc1ccc(/C=N/NC(=O)c2ccncc2)cc1OC | 5.22% [at 30.3 µM] (inactive) | 
60 | C=CCOC(=O)COCCC(C)C | 2.08% (inactive) | 

Row | Structure (SMILES) | activity change, negative = cytotoxicity | Potency
61 | CCOC(=O)CC(=O)c1ccccc1 | -1.83% (inactive) | 
62 | CCOc1ccccc1OCCN[C@H](C)Cc1ccc(OC)c(S(N)(=O)=O)c1 | 2.49% [at 30.3 µM] (inactive) | 
63 | CCCCCCC(C)Nc1ccc(Nc2ccccc2)cc1 (stereo not given) |  | 40.8 µM (active)
64 | O=C(NS(=O)(=O)/C=C/c1cccs1)c1ccc(F)cc1Br | 1.92% (inactive) | 
65 | CCCc1ccc(OC)cc1 | -10.5% (inactive) | 
66 | CCCCCCC#CC(=O)OC | 12.6% (inactive) | 
67 | Cc1ccc(-c2ncc(Cl)cc2-c2ccc(S(C)(=O)=O)cc2)cn1 | 0.043% [at 30.3 µM] (inactive) | 
68 | COC=O | -1.32% [at 5.99 µM] (inactive) | 
69 | CCCCCCCCCCO[C@@H]1O[C@H](CO)[C@@H](O)[C@H](O)[C@H]1O | -1.46% (inactive) | 
70 | CCN1C=CN(C)C1C (stereo not given) | -4.44% (inactive) | 
71 | CN(C)CCOCCO | 7.2% (inactive) | 
72 | CCC1Nc2cc(Cl)c(S(N)(=O)=O)cc2S(=O)(=O)N1 (stereo not given) | -7.89% [at 30.3 µM] (inactive) | 
73 | CCCCOC(=O)CCCCC(=O)OCCCC | 16.8% (inactive) | 
74 | O=C1[C@@H]2[C@H]3CC[C@H](C3)[C@@H]2C(=O)N1CCCCN1CCN(c2ncccn2)CC1 | 13.2% [at 30.3 µM] (inactive) | 
75 | O=C(O)CNC(=O)c1ccccc1 | 1.7% [at 30.3 µM] (inactive) | 
76 | COC1CCC=CO1 (stereo not given) | 4.44% (inactive) | 
77 | CCOCCn1c(N2CCCN(C)CC2)nc2ccccc21 | 0.718% [at 30.3 µM] (inactive) | 
78 | COCc1nnc(-c2ccc[n+]([O-])c2)n1-c1c(Cl)c(Cl)cc2[nH]c(=O)c(=O)[nH]c12 | 1.25% (inactive) | 
79 | CN(C(=O)CN(CCO)CC(=O)N(C)C(C)(C)Cc1ccccc1)C(C)(C)Cc1ccccc1 | 2.7% [at 30.3 µM] (inactive) | 
80 | CN(C)c1ccc(C2(c3ccc(N(C)C)cc3)OC(=O)c3cc(N(C)C)ccc32)cc1 |  | 18.2 µM (active)
